Our source for the outcome and AC50 values is PubChem BioAssay (EPA / NIEHS).

Read-out in experiment [1]: E-selectin (Homo sapiens) (UniProt P16581)
In words: BSK_3C_Eselectin: BioMAP Diversity Plus: 3C Assay for Eselectin Biomarker Activity (AID 2283015).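 Note: cell surface E-selectin protein quantified by ELISA 24 h after dosing.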 As to conditions: primary human endothelial cells (HUVEC); actives raise or lower the signal. A digest of the protocol:
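HUVEC, 3C stimulation; compound exposure 24 h; E-selectin by ELISA; gain- or loss-of-signal fitted bidirectionally vs DMSO baseline.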

Read-out in experiment [2]: Human Leukocyte Antigen - DR isotype (HLADR), HLA-DRA (gene 3122)
In words: BSK_3C_HLADR: BioMAP Diversity Plus: 3C Assay for Human Leukocyte Antigen - DR isotype (HLADR) Biomarker Activity (AID 2283019). As to conditions: primary human endothelial cells (HUVEC); actives raise or lower the signal. In short, it runs like this:
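HUVEC, 3C stimulation, 24 h post-dose; HLA-DR by ELISA; bidirectional curve fit vs DMSO baseline; gain or loss of signal scored.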

Read-out in experiment [3]: Matrix Metallopeptidase 1 (MMP1), MMP1 (gene 4312)
In words: BSK_BE3C_MMP1: BioMAP Diversity Plus: BE3C Assay for Matrix Metallopeptidase 1 (MMP1) Biomarker Activity (AID 2283024). As to conditions: primary human bronchial epithelial cells; actives raise or lower the signal. A digest of the protocol:
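ELISA measurement of MMP-1 after 24 h compound exposure of primary human bronchial epithelial cells. Changes in either direction fitted relative to DMSO; parallel SRB staining checked overt cytotoxicity.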

Read-out in experiment [4]: Pselectin, SELP (gene 6403)
In words: BSK_4H_Pselectin: BioMAP Diversity Plus: 4H Assay for Pselectin Biomarker Activity (AID 2283026). As to conditions: primary human endothelial cells (HUVEC); actives raise or lower the signal. In short, it runs like this:
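ELISA of surface P-selectin on HUVEC, 24 h after dosing, with parallel SRB staining (0.1% after 10% TCA fixation, 560 nm) for overt cytotoxicity. Activity fitted in both directions relative to DMSO.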

Read-out in experiment [5]: Human Leukocyte Antigen - DR isotype (HLADR), HLA-DRA (gene 3122)
In words: BSK_BE3C_HLADR: BioMAP Diversity Plus: BE3C Assay for Human Leukocyte Antigen - DR isotype (HLADR) Biomarker Activity (AID 2283032). As to conditions: primary human bronchial epithelial cells; actives raise or lower the signal. In short, it runs like this: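 Cell-surface HLA-DR ELISA readout at 24 h after dosing in the BE3C primary human lung bronchial epithelial system; gain or loss of signal against DMSO, with parallel sulforhodamine B staining of total protein for overt cytotoxicity.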

Read-out in experiment [6]: Interferon-gamma inducible Protein 10 (IP10), CXCL10 (gene 3627)
In words: BSK_BE3C_IP10: BioMAP Diversity Plus: BE3C Assay for Interferon-gamma inducible Protein 10 (IP10) Biomarker Activity (AID 2283034). As to conditions: primary human bronchial epithelial cells; actives raise or lower the signal. In short, it runs like this:
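IP-10 quantified by ELISA in human primary bronchial epithelial cell cultures at 24 hours post-dosing. Gain or loss of signal fitted relative to DMSO; parallel SRB staining assessed overt cytotoxicity.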

Read-out in experiment [7]: urokinase plasminogen activator (uPA), PLAU (gene 5328)
In words: BSK_BE3C_uPA: BioMAP Diversity Plus: BE3C Assay for urokinase plasminogen activator (uPA) Biomarker Activity (AID 2283038).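 Note: uPA protein level quantified by ELISA in cell cultures; uPA read one day after compound addition.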 As to conditions: primary human bronchial epithelial cells; actives raise or lower the signal. In short, it runs like this: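 ELISA read-out of uPA in human lung primary bronchial epithelial cultures, 24 h post-dosing. Gain or loss of signal fitted bidirectionally relative to DMSO baseline; cytotoxicity checked in parallel cultures via SRB total protein stain.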

Read-out in experiment [8]: Interleukin-6 (IL6), IL6 (gene 3569)
In words: BSK_CASM3C_IL6: BioMAP Diversity Plus: CASM3C Assay for Interleukin-6 (IL6) Biomarker Activity for (AID 2283040). As to conditions: primary human coronary artery smooth muscle cells; actives raise or lower the signal.

Read-out in experiment [9]: Macrophage colony-stimulating factor (MCSF), CSF1 (gene 1435)
In words: BSK_CASM3C_MCSF: BioMAP Diversity Plus: CASM3C Assay for Macrophage colony-stimulating factor (MCSF) Biomarker Activity (AID 2283044).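 Note: M-CSF protein amount quantified by ELISA after 24 h exposure.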 As to conditions: primary human coronary artery smooth muscle cells; actives raise or lower the signal.

Read-out in experiment [10]: Low-density lipoprotein receptor (LDLR), LDLR (gene 3949)
In words: BSK_CASM3C_LDLR: BioMAP Diversity Plus: CASM3C Assay for Low-density lipoprotein receptor (LDLR) Biomarker Activity (AID 2283045).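 Note: LDLR protein level on the cell surface quantified by ELISA.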 As to conditions: primary human coronary artery smooth muscle cells; actives raise or lower the signal.

Read-out in experiment [11]: Tissue Factor, F3 (gene 2152)
In words: BSK_CASM3C_TissueFactor: BioMAP Diversity Plus: CASM3C Assay for Tissue Factor Biomarker Activity (AID 2283052).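 Note: cell surface tissue factor protein level read by ELISA.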 As to conditions: primary human coronary artery smooth muscle cells; actives raise or lower the signal.

Read-out in experiment [12]: Urokinase-type plasminogen activator receptor (uPAR), PLAUR (gene 5329)
In words: BSK_CASM3C_uPAR: BioMAP Diversity Plus: CASM3C Assay for Urokinase-type plasminogen activator receptor (uPAR) Biomarker Activity (AID 2283054).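 Note: cell-surface uPAR protein level quantified by ELISA.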 As to conditions: primary human coronary artery smooth muscle cells; actives raise or lower the signal.

Read-out in experiment [13]: Collagen III, COL3A1 (gene 1281)
In words: BSK_hDFCGF_CollagenIII: BioMAP Diversity Plus: hDFCGF Assay for Collagen III Biomarker Activity (AID 2283056). As to conditions: primary human foreskin fibroblasts; actives raise or lower the signal. In short, it runs like this:
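hDFCGF primary human dermal fibroblasts; 24 h chemical exposure; collagen III by ELISA; bidirectional curve fit vs DMSO baseline (gain or loss of signal).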

Read-out in experiment [14]: Epidermal growth factor receptor (EGFR), EGFR (gene 1956)
In words: BSK_hDFCGF_EGFR: BioMAP Diversity Plus: hDFCGF Assay for Epidermal growth factor receptor (EGFR) Biomarker Activity (AID 2283057). As to conditions: primary human foreskin fibroblasts; actives raise or lower the signal. In short, it runs like this: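 EGFR levels by ELISA in human dermal fibroblast cultures, 24 h post-treatment, fitted bidirectionally versus DMSO. Parallel wells stained with sulforhodamine B to detect overt cytotoxicity.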

Read-out in experiment [15]: Vascular cell adhesion molecule 1 (VCAM1), VCAM1 (gene 7412)
In words: BSK_hDFCGF_VCAM1: BioMAP Diversity Plus: hDFCGF Assay for Vascular cell adhesion molecule 1 (VCAM1) Biomarker Activity (AID 2283065). As to conditions: primary human foreskin fibroblasts; actives raise or lower the signal. A digest of the protocol:
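ELISA read-out of VCAM-1 on human skin fibroblasts, 24 h post-dose; gain or loss of signal fitted bidirectionally against DMSO baseline.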

Read-out in experiment [16]: Intercellular Adhesion Molecule 1 (ICAM1), ICAM1 (gene 3383)
In words: BSK_KF3CT_ICAM1: BioMAP Diversity Plus: KF3CT Assay for Intercellular Adhesion Molecule 1 (ICAM1) Biomarker Activity (AID 2283067). As to conditions: primary human keratinocytes with fibroblasts; actives raise or lower the signal. In short, it runs like this: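 ELISA readout of ICAM-1; KF3CT human skin co-culture (keratinocytes + foreskin fibroblasts), 24 h post-dose; gain/loss fit vs DMSO baseline.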

Read-out in a further experiment: CD40, CD40 (gene 958)
In words: BSK_LPS_CD40: BioMAP Diversity Plus: LPS Assay for CD40 Biomarker Activity (AID 2283076). As to conditions: primary human HUVEC with PBMC; actives raise or lower the signal. In short, it runs like this:
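ELISA readout of CD40 in HUVEC/PBMC co-culture (BSK_LPS system), 24 h post-dosing; bidirectional curve fit, DMSO baseline; parallel SRB total-protein staining for cytotoxicity.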

Read-out in experiment [17]: E-selectin (Homo sapiens) (UniProt P16581)
In words: BSK_LPS_Eselectin: BioMAP Diversity Plus: LPS Assay for Eselectin Biomarker Activity (AID 2283077). As to conditions: primary human HUVEC with PBMC; actives raise or lower the signal. A digest of the protocol: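 ELISA readout of E-selectin, 24 h post-dose, HUVEC + PBMC co-culture (LPS system). Gain or loss of signal vs DMSO baseline, bidirectional fit.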

Read-out in experiment [18]: Interleukin-1 alpha (IL1a), IL1A (gene 3552)
In words: BSK_LPS_IL1a: BioMAP Diversity Plus: LPS Assay for Interleukin-1 alpha (IL1a) Biomarker Activity (AID 2283080). As to conditions: primary human HUVEC with PBMC; actives raise or lower the signal. A digest of the protocol:
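HUVEC/PBMC co-culture, LPS system; 24 h after dosing; IL-1a by ELISA; gain or loss of signal fitted bidirectionally vs DMSO baseline.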

A short description of experiment [19]: BSK_LPS_PGE2: BioMAP Diversity Plus: LPS Assay for Prostaglandin E2 (PGE2) Biomarker Activity (AID 2283082). As to conditions: primary human HUVEC with PBMC; actives raise or lower the signal. In short, it runs like this: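 PGE2 release measured by ELISA in an LPS-activated co-culture of human umbilical vein endothelial cells and peripheral blood mononuclear cells, read at 24 h post-dosing. DMSO served as baseline for bidirectional curve fitting.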

Some compounds were tested as several samples or in several runs, with calls that do not always agree. Activity calls are given as the source filed them. Rule for the calls: active = hit-call score of the fitted dose curve at least 0.9, where 1 is the maximum; inactive = score below 0.9.

Chain of E-selectin (Homo sapiens) (P16581 whole entry, looked up): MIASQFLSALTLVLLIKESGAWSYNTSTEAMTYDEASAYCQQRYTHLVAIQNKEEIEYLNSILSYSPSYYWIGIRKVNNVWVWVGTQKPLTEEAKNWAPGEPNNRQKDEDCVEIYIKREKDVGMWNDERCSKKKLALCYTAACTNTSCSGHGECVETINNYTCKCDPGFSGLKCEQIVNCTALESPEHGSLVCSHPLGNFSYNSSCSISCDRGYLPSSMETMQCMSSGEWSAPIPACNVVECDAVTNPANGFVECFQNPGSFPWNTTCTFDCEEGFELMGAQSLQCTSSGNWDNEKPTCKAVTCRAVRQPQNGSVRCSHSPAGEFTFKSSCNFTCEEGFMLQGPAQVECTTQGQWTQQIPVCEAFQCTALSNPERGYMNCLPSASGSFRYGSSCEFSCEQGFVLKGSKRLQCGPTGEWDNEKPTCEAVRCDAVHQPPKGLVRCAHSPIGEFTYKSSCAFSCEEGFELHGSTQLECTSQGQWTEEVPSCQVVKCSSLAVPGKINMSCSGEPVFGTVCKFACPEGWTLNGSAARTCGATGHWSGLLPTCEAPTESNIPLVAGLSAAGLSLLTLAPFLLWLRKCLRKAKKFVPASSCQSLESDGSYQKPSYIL

Take `CC(C)C1OCCN1CCOC(=O)NCCCCCCNC(=O)OCCN1CCOC1C(C)C` (configuration not stated): the result in experiment [1], in experiment [2], in experiment [3], in experiment [4], in experiment [5] and in experiment [6] was inactive. In addition, the outcome in experiment [7], in [8], in experiment [9], in [10], in experiment [11] and in experiment [12] was inactive. Also, the outcome is “inactive” in experiment [13]; “inactive” in [14]; “inactive” in [15]; “inactive” in experiment [16]; “inactive” in the experiment with CD40, CD40 (gene 958); “inactive” in experiment [17]. Further, the outcome in [18] and in experiment [19] was inactive.

As usually defined, the AC50 is the concentration at which the activity in the assay is half-maximal. Take `Oc1cccc2ccccc12`: the result in experiment [1], in [3], in [4], in [5], in experiment [6] and in experiment [7] was inactive. The outcome in experiment [8], in experiment [9], in experiment [10], in [11], in experiment [12] and in experiment [13] was inactive. The outcome in experiment [14] is “inactive”; in [15] it was “inactive”; in experiment [16] it was “inactive”; in the experiment with CD40, CD40 (gene 958), “inactive”; in experiment [17], “inactive”; in experiment [18], “inactive”. Besides, in experiment [19], the result was inactive. For the same compound, in experiment [2], the AC50 was 10.5 µM (active).

In the case of `Cc1c(C(N)=O)cc([N+](=O)[O-])cc1[N+](=O)[O-]`, the result in experiment [1], in experiment [2], in experiment [3], in experiment [4], in [5] and in experiment [6] was inactive. Also, the outcome in [7], in [8], in [9], in [10], in experiment [11] and in experiment [12] was inactive. Also, the outcome is “inactive” in experiment [13]; “inactive” in experiment [14]; “inactive” in experiment [15]; “inactive” in [16]; “inactive” with CD40, CD40 (gene 958); “inactive” in [17]. In addition, the result in [18] and in experiment [19] was inactive. In addition, the AC50 in [5] was 27.8 µM (active); in experiment [6], 32.6 µM (active).
